From PubChem
Compounds with a hit are over-represented: about 4.2% of the library has one in this group of screens.
NLRP3 yeast inh: blocks the NALP3 inflammasome reconstituted in yeast. actives 0.39% (n = 330,000). inhibition, % at 10 µM. AID 2825. Yeast reconstituted NLRP3/ASC/caspase-1, beta-gal luminescence, 24 h;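 active = inhibition of 50% or more; inactive = inhibition below 50%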;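 note: plate controls were induced DMSO wells for no effect and uninduced yeast grown without galactose for full effect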
TIM10 inh: inhibits growth of TIM10 yeast strain; S. cerevisiae TIM10 strain growth, BacTiter-Glo luminescence, 24 h; inhibition, % at 10 µM; actives 1.4% (n = 330,000);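 active = inhibition of 40% or more at the single tested concentration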;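 note: wild-type TIM10 isogenic control strain grown at permissive 25 °C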
NALP1 yeast inh: inhibitors of NALP1 inflammasome in yeast; S. cerevisiae NALP1/ASC/caspase-1 growth, X-gal OD620, 72 h; inhibition, % at 10 µM; actives 0.61% (n = 280,000); AID 2071; in the data active = inhibition mostly above about 24%, no sharp cut-off; inactive = mostly below about 32%
V-ATPase pHluor: regulators of yeast V-ATPase proton transport. AID 504577. S. cerevisiae, pHLuorin cytosolic pH fluorescence. response, % at 10 µM. actives 0.37% (n = 350,000); in the data active = response mostly above about 7.3%, no sharp cut-off; inactive = mostly below about 5.4%; note: actives read high
tim10-1 inh: tim10-1 yeast growth inhibition. S. cerevisiae tim10-1 ts strain growth, BacTiter-Glo, 24 h. inhibition, % at 20 µM. actives 2.2% (n = 330,000);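 active = inhibition of at least 40%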;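 note: mutant grown at 25 °C; 0% = DMSO wells with yeast and 100% = wells holding no yeast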
tim23-1 inh: inhibits growth of tim23-1 mutant yeast | S. cerevisiae tim23-1 growth, BacTiter-Glo luminescence, 24 h | AID 463212 | actives 1.3% (n = 330,000) | inhibition, % at 20 µM;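 active = growth inhibition of the mutant yeast at or above 50%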;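 note: temperature-sensitive mutant grown at 25 °C; plate controls were DMSO-treated mutant yeast for no effect and medium wells lacking yeast for full effect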
NALP3 confirm: NALP3 inhibition confirmation in yeast; inhibition, % at 10 µM; shares compounds with NLRP3 yeast inh; yeast expressing human NALP3, luminescence; actives 81% (n = 1,300); in the data active = inhibition above about 48%
Casp1 ASC ctr: caspase-1-ASC yeast counter-screen hit; shares compounds with NLRP3 yeast inh; yeast expressing Caspase-1-ASC, luminescence counter screen; inhibition, % at 10 µM; actives 66% (n = 1,000)
NALP3 yeast rt: confirmation retest of NALP3 inhibitors in yeast | yeast expressing human NALP3, luminescence read-out | shares compounds with NLRP3 yeast inh | inhibition, % at 10 µM | actives 53% (n = 1,000) | AID 488794
tim10-1 confirm: tim10-1 yeast growth inhibition, confirmed. shares compounds with tim10-1 inh. S. cerevisiae tim10-1 ts strain growth, BacTiter-Glo, 24 h. inhibition, % at 20 µM. actives 56% (n = 7,400);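 active = inhibition of yeast growth at or above a set limit in either of two repeat tests at 20 µM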;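 note: tim10-1 mutant grown at permissive 25 °C to find synthetic lethal compounds; 0% = DMSO yeast wells and 100% = medium wells without yeast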
tim10 confirm: confirmation of TIM10 yeast growth inhibitors. shares compounds with TIM10 inh. S. cerevisiae tim10 strain growth, BacTiter-Glo luminescence, 24 h. inhibition, % at 10 µM. actives 63% (n = 4,600);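 active = inhibition of yeast growth at or above a set limit in either of two replicates at 10 µM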;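 note: this counterscreen used the strain with wild-type TIM10; 0% = yeast with DMSO and 100% = medium wells lacking yeast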
tim23-1 confirm: tim23-1 yeast growth inhibition, confirmed. shares compounds with tim23-1 inh. S. cerevisiae tim23-1 growth, BacTiter-Glo luminescence, 24 h. AID 463218. actives 83% (n = 4,400). inhibition, % at 20 µM;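 active = inhibition above about 39% in either of two replicate wells at 20 µM, limit read from the data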;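 note: temperature-sensitive tim23-1 mutant grown at 25 °C; 0% = DMSO wells with yeast and 100% = medium wells without yeast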
Numbers without * were called inactive; nt = not tested or not shown; ! = repeats disagree. Cut-off read from the data, not from the text of the source, unless noted: active = inhibition above about 50%; inactive = the rest.

SMILES | NLRP3 yeast inh | TIM10 inh | NALP1 yeast inh | V-ATPase pHluor | tim10-1 inh | tim23-1 inh | NALP3 confirm | Casp1 ASC ctr | NALP3 yeast rt | tim10-1 confirm | tim10 confirm | tim23-1 confirm
O=C(Nc1ccc(Cl)cc1)c1cccs1 | 60* | 37 | nt | 4 | -5 | 61* | 77* | 55* | 65* | nt | nt | 59*
Cc1[nH]c2ccccc2c1C(=O)/C=C/c1ccccc1 | 63* | 14 | -3 | 0 | 27 | 64* | 52* | 80* | 75* | nt | nt | 56*
N/C(=N\OC(=O)Oc1ccccc1)c1cccc([N+](=O)[O-])c1 | 14 | -8 | 26 | -2 | 2 | 11 | nt | nt | nt | nt | nt | nt
Cn1c(=O)c2c(nc3n2CC(COc2ccccc2)O3)n(C)c1=O (configuration not stated) | 13 | -8 | 14 | -2 | -7 | -3 | nt | nt | nt | nt | nt | nt
CN(C)c1ccc(-n2cccc2/C=C/[N+](=O)[O-])cc1 | 61* | 92* | -3 | -2 | 86* | 90* | 65* | nt | nt | 86* | 95* | 78*
CNc1nc(SCc2ccccc2Cl)nc2c1CCCC2 | 98* | 46* | 112* | 2 | 42* | 54* | 99* | 98* | 98* | 43* | 45* | 60*
O=C(NN1CCOCC1)c1ccccc1 | 8 | 1 | -8 | -3 | 2 | -3 | nt | nt | nt | nt | nt | nt
COc1ccc(N=C(C)C2=C(O)c3ccccc3C2=O)cc1 | 50* | 62* | 32 | 0 | 35 | 58* | 42 | 57* | 36 | nt | 12 | 68*
COc1ccc(C(=O)On2c(-c3ccc(Br)cc3)nc3ccccc3c2=O)cc1 | 62* | 74* | 35 | -1 | 57* | 61* | 86* | 57* | 68* | 52* | 74* | 79*
CC(C)(C)OC(=O)C[C@H]1C/C=C\C[C@H](CC(=O)N[C@H](CO)Cc2ccccc2)C(=O)N2CCC[C@@H]2COC1=O | 14 | 3 | nt | -8 | 1 | 5 | nt | nt | nt | nt | nt | nt
COc1ccc(NC(=O)C#Cc2ccccc2)cc1 | 67* | 24 | -10 | 6 | -26 | 51* | 76* | 48 | 62* | nt | nt | 55*
COc1cc(NC(=O)c2ccc3c(c2)OCO3)c2ncccc2c1 | 20 | 27 | -2 | 3 | 8 | 9 | nt | nt | nt | nt | nt | nt
CC(C)CCNC(=S)Nc1ccc([N+](=O)[O-])cc1 | 63* | 52* | 92* | -2 | 74* | 60* | -7 | nt | nt | 67* | -40 | 56*
CCCCC(CC)CN=C(N)NC(N)=NCCCCCCN=C(N)NC(N)=NCC(CC)CCCC (configuration not stated) | 97* | 94* | nt | 84* | 96* | 88* | 95* | 86* | 94* | 95* | 96* | 84*
C#CCO[C@@H]1C[C@H](n2cnc3c(NC(=O)c4ccccc4)ncnc32)O[C@@H]1CO | 3 | 1 | nt | -1 | -14 | -7 | nt | nt | nt | nt | nt | nt
Cc1ccn(-c2ccc(NC(=O)c3cccs3)cc2)n1 | 59* | 38 | -11 | 2 | 13 | 75* | 82* | 64* | 35 | nt | nt | 69*
O=C(c1ccc2nsnc2c1)N1CCN(c2ccc([N+](=O)[O-])cc2)CC1 | 13 | 12 | 20 | -1 | 14 | 11 | nt | nt | nt | nt | nt | nt
Cc1noc(C)c1S(=O)(=O)Nc1ccc(C(=O)N2CCC(C)CC2)cc1 | 16 | -3 | 6 | nt | -9 | 1 | nt | nt | nt | nt | nt | nt
CC1(C)COC(/C=C/c2cccc([N+](=O)[O-])c2)=N1 | 55* | 47* | 11 | 2 | 60* | 59* | 62* | 74* | 57* | 43* | 46* | 40*
COC(=O)[C@@](C)(O)C1(C(=O)SC(C)(C)C)CC1 | -1 | 11 | nt | 12 | 15 | 17 | nt | nt | nt | nt | nt | nt
Cc1cc([N+](=O)[O-])cc(/C=N\NC(=O)C2COc3ccccc3O2)c1O (configuration not stated) | 51* | 45* | -19 | -113 | 14 | 67* | 70* | 78* | 69* | nt | 36* | 70*
CC[C@@H](C)CN1C(=O)N[C@@H](c2ccccc2)C(C(C)=O)=C1C | -1 | 0 | nt | -1 | -10 | 2 | nt | nt | nt | nt | nt | nt
CCn1c(SCC(=O)N/N=C/c2c[nH]c3ccccc23)nnc1-c1ccc(C(C)(C)C)cc1 | 4 | 13 | 36 | 1 | 13 | 30 | nt | nt | nt | nt | nt | nt
CC(C)Oc1ccc(CNC(=S)Nc2ccccc2)cc1Cl | 25 | 11 | -8 | -3 | 37 | 35 | nt | nt | nt | nt | nt | nt
O=C1CN(CC(=O)NC2CCCc3ccccc32)CCN1 (configuration not stated) | 12 | 8 | -5 | -2 | -7 | -1 | nt | nt | nt | nt | nt | nt
SMILES | NLRP3 yeast inh | TIM10 inh | NALP1 yeast inh | V-ATPase pHluor | tim10-1 inh | tim23-1 inh | NALP3 confirm | Casp1 ASC ctr | NALP3 yeast rt | tim10-1 confirm | tim10 confirm | tim23-1 confirm
CCCCCCCCCCCCCCC(O)C[N+](C)(CCO)CCO (configuration not stated) | nt | nt | nt | 1 | nt | nt | nt | nt | nt | nt | nt | nt
CCOC(=O)C(=Cc1ccc(-n2cncn2)cc1)C(=O)OCC | 50* | 67* | -4 | 0 | 62* | 52* | 61* | 57* | 40 | 52* | 47* | 71*
CC1(C(=O)Nc2ccc3c(c2)OCO3)CC1(Cl)Cl (configuration not stated) | 17 | 6 | 9 | 3 | -18 | -7 | nt | nt | nt | nt | nt | nt
O=C(NCCc1c[nH]c2ccccc12)c1ccc2c(c1)OCO2 | 9 | 11 | -5 | 2 | -30 | -1 | nt | nt | nt | nt | nt | nt
Oc1c(I)cc(I)c2cccnc12 | 65* | 53* | 52 | 2 | 71* | 69* | 62* | 26 | 24 | 65* | 76* | 56*
O=C1c2sc3nc4ccccc4n3c2C(=O)N1c1ccccc1Cl | 52* | 60* | 10 | 10* | -101 | 56* | 52* | 26 | 26 | nt | 59* | -19
CCc1ccn2cc(-c3cc(-c4ccccc4)no3)nc2c1 | 81* | 62* | -3 | -2 | 33 | 61* | 81* | 42 | 44 | nt | 56* | 81*
CC1CCN(c2ccc(-c3cccs3)nn2)CC1 | 52* | 38 | 8 | 0 | 37 | 68* | 79* | nt | nt | nt | nt | 72*
Cn1c(=O)c([N+](=O)[O-])c(NCCc2ccccc2)c2ccccc21 | 1 | 25 | 13 | -5 | 6 | 27 | nt | nt | nt | nt | nt | nt
O=C(Nc1ccc2nc3n(c(=O)c2c1)CCCCC3)c1cc([N+](=O)[O-])ccc1F | 63* | 48* | 27 | 5 | 38 | 68* | 80* | 69* | 56* | nt | 46* | 55*
CCc1sc(C(=O)Nc2nccs2)cc1C | 53* | 6 | 12 | -3 | 25 | 54* | 72* | 81* | 70* | nt | nt | 58*
